Rows were chosen to be rich in hits. Some 3% of all compounds tested hit in one or more screens of this group.
VDR inh: inhibitors of human vitamin D receptor. AID 504847. Potency, µM, usual class: inhibitors. hit rate 0.93% among 400,000. P11473. VDR-SRC2-3 peptide fluorescence polarization, 2 h
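Inhibition of the VDR/SRC2-3 peptide interaction is quantified by fluorescence polarization. Compounds (23 nl, pintool) incubate with the reagents for 2 hours at ambient room temperature.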
12-LOX inh: blocks human arachidonate 12S-lipoxygenase; P18054; purified 12hLO, xylenol orange hydroperoxide absorbance; Potency, µM (series often up to 108 µM), usual class: inhibitors; hit rate 1.1% among 580,000
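Hydroperoxide product was detected by ferrous iron/xylenol orange as the 573 to 405 nm absorbance ratio. Arachidonic acid at 40 uM (final) was turned over for 30 min at room temperature by 150 nM human 12hLO, pH 7.0 Hepes buffer, after 15 min compound preincubation.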
PLK1 PBD inh: PLK1 (human) polo-box domain binding inhibition | P53350 | Plk1 PBD binding of FITC phosphopeptide, fluorescence polarization | Potency, µM, most hits filed as inhibitors | hit rate 2.8% among 360,000 | AID 720504; further: series mostly up to about 57 µM; nearly all actives have a fitted effect of over 65% in size
KAT2A inh: inhibitors of human GCN5L2 histone acetyltransferase; GCN5L2 HAT assay, ThioGlo1 CoA-SH fluorescence; Potency, µM (titrated, usually from 58.9 µM), usual class: inhibitors; hit rate 0.21% among 390,000
Target sequence (Q92830 whole entry, looked up): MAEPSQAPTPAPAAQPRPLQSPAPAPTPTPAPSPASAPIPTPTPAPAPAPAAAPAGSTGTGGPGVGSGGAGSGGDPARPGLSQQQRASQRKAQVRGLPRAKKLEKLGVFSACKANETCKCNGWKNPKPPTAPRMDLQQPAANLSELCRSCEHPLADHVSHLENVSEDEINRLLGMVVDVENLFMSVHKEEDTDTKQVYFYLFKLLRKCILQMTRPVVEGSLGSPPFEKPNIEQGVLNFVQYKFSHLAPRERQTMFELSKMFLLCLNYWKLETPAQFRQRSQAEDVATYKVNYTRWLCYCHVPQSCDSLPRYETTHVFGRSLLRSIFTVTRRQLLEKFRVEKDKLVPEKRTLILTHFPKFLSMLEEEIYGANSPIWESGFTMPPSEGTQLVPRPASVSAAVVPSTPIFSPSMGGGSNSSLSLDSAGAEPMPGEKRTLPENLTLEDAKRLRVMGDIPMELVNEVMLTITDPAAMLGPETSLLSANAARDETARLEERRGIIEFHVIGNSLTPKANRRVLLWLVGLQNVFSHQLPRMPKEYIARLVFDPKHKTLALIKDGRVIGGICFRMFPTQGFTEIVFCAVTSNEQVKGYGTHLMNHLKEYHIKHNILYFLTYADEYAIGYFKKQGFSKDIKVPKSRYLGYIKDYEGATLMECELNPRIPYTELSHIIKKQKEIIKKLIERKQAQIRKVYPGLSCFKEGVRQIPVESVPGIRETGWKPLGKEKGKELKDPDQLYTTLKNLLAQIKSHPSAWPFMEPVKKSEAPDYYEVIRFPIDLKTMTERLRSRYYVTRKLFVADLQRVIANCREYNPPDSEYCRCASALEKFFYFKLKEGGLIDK
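GCN5L2 (20 nM) in 50mM HEPES pH 7.5, 0.1mM EDTA, 0.01% Tween-20 preincubated 15 min with compounds at room temperature. Reaction started with H3(1-25) 75uM, acetyl-CoA 70uM, ThioGlo1 50uM; CoA-thiol fluorescence (Ex340/Em540) read at 0 and 20 min.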
Large screens that a line does not name were inactive. The call rests on the fitted dose curve; in most records, active means well fitted curve in the direction sought with a large enough effect; inconclusive means small, poorly fitted or top-dose-only effect, or another doubt; inactive means no such curve, though single readings can be large; an effect the other way counts as inactive or inconclusive.

O=C(CSc1nc2ccccc2s1)Nc1ccc(F)cc1F	none (no result: VDR inh, PLK1 PBD inh, KAT2A inh)
CCN(CC)C(=O)COC(=O)c1cc(-c2ccc(OC)cc2)nc2ccccc12	12-LOX inh inconclusive
CC(C)(CNC(=S)NC1CC2CCC1C2)N1CCOCC1 (stereo unspecified)	none (no result: VDR inh, PLK1 PBD inh, KAT2A inh)
O=C1/C(=C\c2ccco2)NC(=S)N1c1ccccc1	12-LOX inh 16µM, PLK1 PBD inh inconclusive
O=C1c2ccccc2C(=O)N1CN(C(=O)c1ccccc1)c1ccc(O)cc1	PLK1 PBD inh 21µM
CC(=O)Nc1cc(-c2ccc(CO)cc2)cn2c(-c3ccc(F)c(Cl)c3)cnc12	12-LOX inh 35µM, PLK1 PBD inh inconclusive (no result: VDR inh, KAT2A inh)
Cc1cc(/C=C2/NC(=O)NC2=O)c(C)n1-c1ccc(C#N)cc1	VDR inh inconclusive, 12-LOX inh inconclusive, PLK1 PBD inh 19µM
CCOc1cc(-c2noc(-c3ncn4c3COC(c3ccc(OC)cc3)C4)n2)ccc1OC (stereo unspecified)	none (no result: VDR inh, PLK1 PBD inh, KAT2A inh)
CC(=O)Nc1cc(-c2ccc(F)cc2)cn2c(-c3ccc(F)c(Cl)c3)cnc12	12-LOX inh inconclusive (no result: VDR inh, KAT2A inh)
COc1ccc(-c2ccccc2C2C3C=CCCC3(C)C(=O)N2Cc2ccccc2)cc1 (stereo unspecified)	VDR inh 79µM (no result: 12-LOX inh, PLK1 PBD inh, KAT2A inh)
COc1ccccc1CN1C(=O)C(=O)c2cccc(C)c21	none (no result: PLK1 PBD inh)
Nc1nc(-c2ccc(F)cc2)cs1	PLK1 PBD inh inconclusive
CCCC(=O)N1CC2(CCCN2CC2CC2)Cc2ccccc21 (stereo unspecified)	none (no result: VDR inh, PLK1 PBD inh, KAT2A inh)
CCOc1ccc2c(=O)c(Oc3ccccc3Br)c(C)oc2c1	none (no result: VDR inh, PLK1 PBD inh, KAT2A inh)
O=Cc1ccc(N2N=C(c3ccccc3)CC2c2ccccc2)cc1 (stereo unspecified)	none
COC(=O)[C@]1(Cc2ccccc2)N[C@H](c2ccc(-c3cccc(Cl)c3)c(OC)c2)[C@@H]2C(=O)N(C)C(=O)[C@@H]21	12-LOX inh 40µM (no result: KAT2A inh)
CCCC1C=CCN1C(=O)c1cc(-c2ccncc2)nc2ccccc12 (stereo unspecified)	none (no result: VDR inh, PLK1 PBD inh, KAT2A inh)
Cc1cc(C(=O)NCCc2ccccc2)c2cccc(C)c2n1	none (no result: VDR inh, PLK1 PBD inh, KAT2A inh)
CC(C)(C)c1ccc(C(=O)NCCC(=O)NCc2cccs2)cc1	PLK1 PBD inh 27µM
